Compound activity from PubChem BioAssay.
Rows were chosen to be rich in hits. Some 4.5% of all compounds tested hit in one or more screens of this group.
HDAC3 inhib – HDAC3 deacetylase inhibitors, primary screen, biochemical, fluorescence, cell-free homogeneous; inhibition, % at 8.3 µM; recombinant HDAC3, fluorogenic peptide/trypsin coupled; 0.15% of 320,000 active; AID 2718, 2010; in the data active = inhibition above about 26%, passing the limit was not always enough
GRK2 inh – compounds blocking aptamer binding on GRK2 – biochemical, human GRK2, bead flow cytometry, HTS, primary screen. FAM-aptamer displacement from GRK2. 0.59% of 330,000 active. inhibition of aptamer binding, % at 10 µM. Beta-adrenergic receptor kinase 1 (Homo sapiens), P25098. AID 488847, 2010;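 active = inhibition of aptamer binding above 40%, roughly 3 SD of noise, on plates passing a quality check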;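 also: median bead fluorescence of bound FAM aptamer so fluorescent compounds give negative values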
Target sequence (P25098 whole entry, looked up): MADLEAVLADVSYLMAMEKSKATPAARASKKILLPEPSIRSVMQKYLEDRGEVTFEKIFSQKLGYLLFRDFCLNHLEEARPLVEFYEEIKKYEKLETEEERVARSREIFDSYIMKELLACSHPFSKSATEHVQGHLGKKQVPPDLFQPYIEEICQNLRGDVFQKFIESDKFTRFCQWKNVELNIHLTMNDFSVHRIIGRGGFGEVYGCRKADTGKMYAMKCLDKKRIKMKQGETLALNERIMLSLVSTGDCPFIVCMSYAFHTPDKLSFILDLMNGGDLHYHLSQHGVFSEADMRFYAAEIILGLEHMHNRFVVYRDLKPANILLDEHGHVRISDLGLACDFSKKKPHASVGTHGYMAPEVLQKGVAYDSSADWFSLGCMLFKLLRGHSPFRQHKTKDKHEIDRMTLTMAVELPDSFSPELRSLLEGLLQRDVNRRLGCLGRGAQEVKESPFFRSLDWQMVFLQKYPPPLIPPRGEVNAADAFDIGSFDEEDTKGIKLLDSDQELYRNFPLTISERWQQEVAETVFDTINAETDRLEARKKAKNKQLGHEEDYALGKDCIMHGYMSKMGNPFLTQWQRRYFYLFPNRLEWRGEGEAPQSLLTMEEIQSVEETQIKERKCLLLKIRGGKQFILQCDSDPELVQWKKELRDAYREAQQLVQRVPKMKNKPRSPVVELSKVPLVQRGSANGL
Efflux pump mplx – inhibitors of Candida efflux pumps in yeast, primary screen, S. cerevisiae, Nile Red, multiplex; 0.44% of 330,000 active; S. cerevisiae Candida pump triplex; AID 485275, 2010; inhibition, % at 10 µM;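 active = plate passing quality check with inhibition over a set limit, or well fluorescence over plate mean plus 4 SD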;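 also: Nile Red retained in pooled yeast measured as flow cytometry median fluorescence; 0% = buffer negative control and 100% = Enniatin B positive control; higher means more Nile Red kept so more efflux inhibition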
ALR H2O2 inh – inhibitors of human ALR sulfhydryl oxidase, primary screen, biochemical, H2O2 detection, HRP-luminol luminescence, single point; purified ALR, DTT oxidation; inhibition, % (no concentration beside the values); 3.8% of 290,000 active; AID 485317, 2010;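 active = mean replicate inhibition above about 79%, with every replicate also reaching it, limit read from the data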
Rtt109 Vps75 – inhibitors of C. albicans Rtt109/Vps75 HAT, primary screen, biochemical, ThioGlo CoA-SH fluorescence, plate reader; 0.16% of 330,000 active; Histone acetyltransferase RTT109 (Candida albicans (strain SC5314 / ATCC MYA-2876)), …; inhibition, % at 34.9 µM; purified Rtt109/Vps75, 4 h; AID 540336, 2011;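 active = inhibition of at least 50% in every replicate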
Rce1 inhib – yeast Rce1p protease inhibitors, primary screen, biochemical, fluorescence, cell-free homogeneous | calls only | yeast membranes, quenched prenylated peptide cleavage fluorescence | 0.27% of 290,000 active | AID 2563, 2010 | CAAX prenyl protease 2 (Saccharomyces cerevisiae (strain ATCC 204508 / S288c)), Q03530;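 active = fall in fluorescence gain of 50% or more versus controls, with final raw signal at or below 3038400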;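 also: plate controls were neutral control wells for no effect and wells lacking membranes for full effect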
* = called active by the depositor; i = inactive; ? = inconclusive; / = no result shown; + = active, no number.

SMILES | HDAC3 inhib | GRK2 inh | Efflux pump mplx | ALR H2O2 inh | Rtt109 Vps75 | Rce1 inhib
O=S(=O)(c1cccs1)n1cnc2ccccc21 | -5 | 0 | 0 | 97* | 10 | i
OCCNCc1ccc(-c2ccccc2)cc1 | -1 | 0 | 0 | / | 2 | i
COc1ccc(NC(=O)CSc2nc3sc4c(c3c(=O)n2-c2ccc(OC)cc2)CCN(C)C4)cc1 | 21 | 0 | 0 | 98* | 22 | i
O=C(COc1cc(Cl)c(Cl)cc1Cl)Nc1ccc([N+](=O)[O-])cc1Cl | -4 | 0 | 0 | -5 | 3 | i
Nc1cc(=O)[nH]c(SCC(=O)Nc2cccc(Cl)c2)n1 | -5 | 0 | 0 | 21 | -2 | i
Cc1cc(NC(=O)CCC(=O)N(CCC(C)C)C(C(=O)NC2CCCC2)c2ccccc2C)no1 (stereo not drawn) | 5 | 1 | 0 | -4 | 2 | i
N#CCC(=O)Nc1ccc(C(=O)OCC(=O)NC(=O)Cc2ccccc2)cc1 | -1 | 2 | 0 | 99* | 4 | i
CC(=O)Nc1cccc(-c2cn3ccc(C)cc3n2)c1 | -39 | 0 | 0 | ? | -2 | /
COc1ccc(Cn2c(N)c(S(=O)(=O)c3cccs3)c3nc4ccccc4nc32)cc1 | -7 | 2 | 0 | -10 | -10 | +
C=CCSc1nnc2c(n1)OC=Nc1ccccc1-2 | -6 | 2 | 0 | 9 | 10 | i
O=C(c1ccc(S(=O)(=O)N2CCCCC2)cc1)N1CCN(c2ccccc2F)CC1 | -3 | 2 | 1 | 3 | 10 | i
O=C(COC(=O)c1cc([N+](=O)[O-])ccc1N1CCOCC1)c1ccccc1Cl | -2 | 57* | 0 | -2 | 1 | i
Nc1nonc1-n1nnc(C(=O)N/N=C/c2ccccc2Cl)c1CSc1ccccc1 | 11 | 0 | 0 | -5 | / | /
Cc1cc(=O)[nH]c(SCC(=O)Nc2ccc(F)c([N+](=O)[O-])c2)n1 | -3 | 0 | 0 | 98* | 2 | i
COC(=O)C1=CN(CC2CCCO2)C=C(C(=O)OC)C1c1cccc(O)c1 (stereo not drawn) | -59 | 1 | 0 | -7 | i | +
Oc1ccccc1CNc1nc2ccccc2n1CCN1CCCCC1 | -1 | 0 | 0 | 96* | 2 | i
COc1cc(/C=N/NC(=O)c2cccc(S(=O)(=O)N3CCCC3)c2)cc(OC)c1O | 7 | 3 | 0 | 99* | 15 | i
O=C(Nc1cccc(-c2cn3ccccc3n2)c1)C1CC1 | -35 | 1 | 0 | 64 | 3 | +
COC(=O)c1c(C(=O)OC)c(-c2ccc(Cl)c(Cl)c2)n2c1CCC2 | 2 | 0 | 0 | -11 | 5 | i
CC1CC(Nc2ccccc2)c2ccccc2N1C(=O)c1cccnc1 (stereo not drawn) | 5 | 2 | 0 | 100* | -1 | i
c1ccc(CCc2cccnc2)cc1 | / | / | / | / | 7 | /
CC1CCN(CCCNC(=O)c2ccc3c(Cl)c4c(nc3c2)CCCC4)CC1 | ? | 0 | 0 | 90* | 18 | i
O=C(CN1CCCc2ccccc21)NCc1ccc2c(c1)OCO2 | 4 | 0 | 0 | -10 | 64* | i
CCCNC(=O)Cn1c(=O)/c(=C/c2ccc(-c3ccc([N+](=O)[O-])cc3)o2)s/c1=C\C(=O)C(C)(C)C | / | / | / | / | 1 | /
CCc1ccc(-c2nc(CSCC(=O)NC3CC3)c(C)o2)cc1 | -1 | 2 | 0 | 70 | -1 | i
SMILES | HDAC3 inhib | GRK2 inh | Efflux pump mplx | ALR H2O2 inh | Rtt109 Vps75 | Rce1 inhib
C[C@H]1CN=C(N(C)C)N1CCC1CCCCC1 | -12 | 3 | 0 | -2 | 6 | /
OCCN(CCO)CC(O)CN(c1ccccc1)c1ccccc1 (stereo not drawn) | -3 | 0 | 0 | 99* | -5 | i
COc1cc(C(=O)NNC(=O)c2ccccc2Br)ccc1OCC(=O)N1CCOCC1 | 12 | 1 | 0 | 2 | 10 | i
CCN1C(=O)c2ccccc2Sc2ccc(C(=O)NCCCN3CCCCC3)cc21 | 1 | 0 | 0 | -3 | 3 | i
CSc1nsc(SCC(=O)Nc2cccc(NC(C)=O)c2)n1 | 6 | 0 | 0 | 99* | 5 | i
CCCc1c(O)nc(SCCN(CC)CC)n(C(=O)c2ccccc2)c1=O | 12 | 0 | 0 | 98* | 12 | i
O=C(Oc1ccc(-c2csnn2)cc1)c1cccs1 | 14 | 0 | 0 | -7 | 6 | i
CN(C)/C=N/c1nc2nccc(-c3cccc(Cl)c3)n2n1 | -12 | 0 | 0 | -3 | -2 | /
CC1(NC(=O)Nc2cc([N+](=O)[O-])ccc2O)CCS(=O)(=O)C1 (stereo not drawn) | 0 | 0 | 0 | 11 | 5 | /
O=c1oc2ccccc2c(Nc2ccc(O)cc2)c1[N+](=O)[O-] | -4 | 1 | 0 | 94* | 2 | i
Fc1ccc(Nc2c(-c3ccco3)nc3ccccn23)cc1 | / | 3 | 0 | / | -3 | i
CC(NC(=O)COC(=O)CNS(=O)(=O)/C=C/c1ccccc1)c1ccccc1 (stereo not drawn) | -1 | 1 | 0 | / | 1 | /
CC(NC(=O)CN1CCN(c2ccc(Cl)cc2)CC1)c1ccccc1 (stereo not drawn) | -7 | 0 | 0 | / | -3 | i
CN1CCN(Cc2nc3ccccc3c(=O)n2Cc2nc(-c3cccc([N+](=O)[O-])c3)cs2)CC1 | / | / | / | / | 16 | /
CCOc1cccc(CN2CCCC(C(=O)Nc3ccc(-c4ccn[nH]4)cc3)C2)c1O (stereo not drawn) | -5 | 0 | -1 | 80* | -14 | i
CCc1cccc(OCC(=O)Nc2ccc(S(=O)(=O)Nc3onc(C)c3C)cc2)c1 | 4 | 4 | 0 | 95* | -6 | i
COc1cccc(N2CCN(C(=S)Nc3cc(C)cc(C)c3)CC2)c1 | -1 | 0 | 0 | 7 | / | i
O=C(Cc1ccc(Cl)cc1)N1CCN(c2ccccc2)CC1 | / | 0 | -1 | 88* | 11 | i
CCN(CC)c1nc(Nc2ccc(Cl)cc2)nc(OCC#N)n1 | 32* | 1 | 0 | -10 | -2 | i
